Results reported in PubChem BioAssay (EPA / NIEHS).
Inconclusive results are not listed. Active and inactive are the calls of the source. The calls were made as follows, unless noted: active = hit-call score of the fitted dose curve at least 0.9, where 1 is the maximum; inconclusive = response in the unintended direction; inactive = score below 0.9.

What follows are molecules tested against Glutamate receptor ionotropic, kainate 1 (Rattus norvegicus) (UniProt P22756) (assay: NVS_IC_rKAR: NovaScreen (NVS) Ion Channel Assay for rat Kainic Acid Receptors (KAR) (AID 2283334; active = hit-call score of the fitted dose curve at least 0.9, where 1 is the maximum; inactive = score below 0.9)).
How it was run: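 Radioligand displacement binding using rat forebrain membranes, 1 h incubation, filter-based scintillation counting. Screened in duplicate at 25 uM, with actives retested in concentration-response up to 50 uM; fitted against DMSO.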

Glutamate receptor ionotropic, kainate 1 (Rattus norvegicus), sequence (P22756 whole entry, looked up): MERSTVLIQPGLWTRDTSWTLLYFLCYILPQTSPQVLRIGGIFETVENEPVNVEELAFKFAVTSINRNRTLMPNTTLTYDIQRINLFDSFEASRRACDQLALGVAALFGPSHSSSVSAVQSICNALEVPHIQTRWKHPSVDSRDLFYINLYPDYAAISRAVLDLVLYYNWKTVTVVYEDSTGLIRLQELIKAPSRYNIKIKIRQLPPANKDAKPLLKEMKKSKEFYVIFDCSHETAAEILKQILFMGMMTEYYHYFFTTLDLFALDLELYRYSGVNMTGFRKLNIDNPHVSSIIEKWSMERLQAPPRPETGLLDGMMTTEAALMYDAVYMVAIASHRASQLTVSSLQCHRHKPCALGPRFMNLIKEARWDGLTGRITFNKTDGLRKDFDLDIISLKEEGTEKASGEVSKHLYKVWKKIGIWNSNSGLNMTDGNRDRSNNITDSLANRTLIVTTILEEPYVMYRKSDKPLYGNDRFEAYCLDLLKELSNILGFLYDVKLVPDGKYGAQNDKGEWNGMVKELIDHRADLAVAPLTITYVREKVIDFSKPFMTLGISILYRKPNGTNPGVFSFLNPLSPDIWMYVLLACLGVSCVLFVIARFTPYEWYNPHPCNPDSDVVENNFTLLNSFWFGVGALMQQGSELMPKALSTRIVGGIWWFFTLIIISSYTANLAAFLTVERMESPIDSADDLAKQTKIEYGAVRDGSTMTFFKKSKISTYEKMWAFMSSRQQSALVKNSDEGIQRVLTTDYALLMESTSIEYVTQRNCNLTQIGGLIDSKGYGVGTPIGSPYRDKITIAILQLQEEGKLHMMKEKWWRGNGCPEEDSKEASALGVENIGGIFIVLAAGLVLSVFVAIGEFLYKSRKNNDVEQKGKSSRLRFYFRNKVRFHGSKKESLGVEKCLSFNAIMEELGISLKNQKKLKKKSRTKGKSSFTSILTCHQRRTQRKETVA

outcome, inactive:
COC(=O)CC(=O)OC
COc1ccc2sc(C(=O)Nc3nnn[nH]3)c(OC(C)C)c2c1
CCC(C)(C)C(=O)O[C@H]1C[C@@H](C)C=C2C=C[C@H](C)[C@H](CC[C@@H]3C[C@@H](O)CC(=O)O3)[C@H]21
On1ccccc1=S
O=c1[nH]c2ccc(S(=O)CCN3CCC(Cc4ccc(F)cc4)CC3)cc2o1 (configuration not stated)

What follows are molecules tested against rat Peripheral-type Benzodiazepine Receptor (PBR), Tspo (gene 24230) (UniProt P16257) (assay: NVS_MP_rPBR: NovaScreen (NVS) Membrane Protein Assay for rat Peripheral-type Benzodiazepine Receptor (PBR) (AID 2283335)).
How it was run: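 Rat kidney membranes; radioligand binding with displacement, filter-based scintillation counting, 1 h incubation. Primary screen in duplicate at 25 uM, actives followed in concentration series; loss of binding vs DMSO.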

rat Peripheral-type Benzodiazepine Receptor (PBR), Tspo (gene 24230), sequence (P16257 whole entry, looked up): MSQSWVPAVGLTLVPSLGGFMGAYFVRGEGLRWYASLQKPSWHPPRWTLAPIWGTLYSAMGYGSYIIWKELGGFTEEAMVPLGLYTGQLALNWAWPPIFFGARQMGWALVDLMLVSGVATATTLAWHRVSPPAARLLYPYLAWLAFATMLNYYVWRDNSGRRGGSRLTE

AC50, active:
CCOc1cccc(-n2cc(C(=O)N3CCN(c4cc(C(=O)O)c5ccccc5c4)CC3)nc2-c2ccc(C)cc2)c1 9.73 µM
Cc1c(-c2cccnc2)c2ccccc2n1CCCCC(=O)O 9.13 µM
COc1ccc2sc(C(=O)Nc3nnn[nH]3)c(OC(C)C)c2c1 25 µM
Cn1c(=O)cc(Oc2ccc(F)cc2F)c2cnc(NCC(C)(C)O)nc21 9.69 µM
O=C(OC[C@H]1O[C@@H](OC(=O)c2cc(O)c(O)c(OC(=O)c3cc(O)c(O)c(O)c3)c2)[C@H](OC(=O)c2cc(O)c(O)c(OC(=O)c3cc(O)c(O)c(O)c3)c2)[C@@H](OC(=O)c2cc(O)c(O)c(OC(=O)c3cc(O)c(O)c(O)c3)c2)[C@@H]1OC(=O)c1cc(O)c(O)c(OC(=O)c2cc(O)c(O)c(O)c2)c1)c1cc(O)c(O)c(OC(=O)c2cc(O)c(O)c(O)c2)c1 0.715 µM
CCc1cc(SCc2sc(-c3ccc(C(F)(F)F)cc3)nc2CN2CCN(c3ccc(OC)cc3)CC2)ccc1OCC(=O)O 1.81 µM
O=P(OC(CCl)CCl)(OC(CCl)CCl)OC(CCl)CCl 2.36 µM
